# More than one record can exist for a structure, and the calls need not agree. The source made the active and inactive calls. Rule for the calls: active = hit-call score of the fitted dose curve at least 0.9, where 1 is the maximum; inactive = score below 0.9.
# Target: Transcription factor Sp1 (Homo sapiens) (UniProt P08047)
# Assay: ATG_Sp1_CIS: Attagene CIS-FACTORIAL HepG2 Assay for human Specificity Protein 1 (Sp1) (AID 2282961)
# Conditions: HepG2 Sp1 cis-reporter transcription, actives raise or lower the signal
# Protocol: ATG_CIS is a cell-based, multiplexed-readout assay that uses HepG2, a human liver cell line, with measurements taken at 24 hours after chemical dosing in a 24-well plate.ATG_Sp1_CIS is one of 52 assay component(s) measured or calculated from the ATG_CIS assay. It is designed to make measurements of mRNA induction, a form of inducible reporter, as detected with fluorescence intensity signals by Reverse transcription polymerase chain reaction (RT-PCR) and Capillary electrophoresis technology.Data from the assay component ATG_Sp1_CIS was analyzed into 1 assay endpoint. This assay endpoint, ATG_Sp1_CIS, was analyzed with bidirectional fitting relative to DMSO as the negative control and baseline of activity. Using a type of inducible reporter, measures of mRNA for gain or loss-of-signal activity can be used to understand the reporter gene at the transcription factor-level as they relate to the gene SP1. Furthermore, this assay endpoint can be referred to as a primary readout, because this assay has produced multiple assay endpoints where this one serves a reporter gene function. To generalize the intended target to other relatable targets, this assay endpoint is annotated to the dna binding intended target family, where the subfamily is zinc finger.
# Human liver HepG2 cells are transiently transfected with multiple reporter transcription units (MRTUs) in 6-well plates using FuGene 6 reagent (Roche; 3 ml FuGene/1 mg DNA). The MRTU constructs are regulated by a cis-regulating element (promoter). […] A major difference between the CIS and TRANS system is that in CIS activities of endogenous TFs are measured, whereas the TRANS assay evaluates changes in activities of exogenous, chimeric NR-Gal4 proteins. […] At the end of 24 hour incubation, total RNA was isolated using TriZol reagent (Invitrogen). The isolated RNA is then reverse-transcribed using oligo(dT) primer and Mo-MLV reverse transcriptase (Invitrogen) with DNAse I (Ambion) treatment for 30 min. The one-tenth of the produced cDNA was amplified by PCR using Taq DNA polymerase (Invitrogen) and two reporter sequence-specific primers. The PCR products were fluorescently labeled by primer extension with 6-arboxyfluorescein (6-FAM) 5'-labeled reporter sequence-specific primer (2 min at 95 C, 20 s at 68 C and 10 min at 72 C) and these products were digested with 5U of HpaI (New England Biolabs) for 2h at 37 C. The fragments were purified using Qiaquick PCR columns (Qiagen), analyzed on an ABI 3130xL genetic analyzer (Applied Biosystems) with peak positions identified by using a set of X-rhodamine (ROX)-labeled MapMarker1000 molecular weight standards (BioVentures). The raw capillary electrophoresis data was processed using Attagraph software (Attagene).
# Transcription factor Sp1 (Homo sapiens), sequence (P08047 whole entry, looked up): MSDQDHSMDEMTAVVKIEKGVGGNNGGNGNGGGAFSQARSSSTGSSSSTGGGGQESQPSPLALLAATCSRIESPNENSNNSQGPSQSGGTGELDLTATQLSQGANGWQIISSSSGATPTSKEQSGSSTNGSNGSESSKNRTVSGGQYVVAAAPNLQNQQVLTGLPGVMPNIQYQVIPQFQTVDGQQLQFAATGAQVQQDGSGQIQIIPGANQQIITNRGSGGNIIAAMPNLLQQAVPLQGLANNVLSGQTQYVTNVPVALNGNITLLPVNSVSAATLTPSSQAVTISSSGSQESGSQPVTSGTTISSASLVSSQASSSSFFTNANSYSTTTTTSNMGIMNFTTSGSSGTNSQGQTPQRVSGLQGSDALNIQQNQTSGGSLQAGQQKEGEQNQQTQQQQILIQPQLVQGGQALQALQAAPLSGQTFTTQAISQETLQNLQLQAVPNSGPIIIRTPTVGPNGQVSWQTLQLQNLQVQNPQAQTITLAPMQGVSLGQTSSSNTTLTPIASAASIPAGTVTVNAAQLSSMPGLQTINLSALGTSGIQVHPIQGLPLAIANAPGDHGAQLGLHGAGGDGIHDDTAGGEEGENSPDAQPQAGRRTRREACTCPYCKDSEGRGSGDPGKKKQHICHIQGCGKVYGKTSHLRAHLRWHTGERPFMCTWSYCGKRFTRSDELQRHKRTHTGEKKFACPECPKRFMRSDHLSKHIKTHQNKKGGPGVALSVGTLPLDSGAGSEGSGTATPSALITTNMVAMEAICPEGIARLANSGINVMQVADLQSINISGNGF
Compound,outcome,AC50
FC(F)OCC(F)(F)C(F)(F)F,inactive,–
CN(N=O)c1ccc([N+](=O)[O-])cc1,inactive,–
N#CCCC(Br)(C#N)CBr (stereo not given),–,49.2 µM (active)
C=CCc1ccccc1O,inactive,–
Nc1ccc(-c2ccccc2)cc1,inactive,–
C=CC(F)(C(F)(F)F)C(F)(F)C(F)(F)F (stereo not given),inactive,–
CC1(C)[C@H](/C=C2\CCSC2=O)[C@@H]1C(=O)OCc1coc(Cc2ccccc2)c1,inactive,–
CCCCCCCCCCCCc1cccc(S(=O)(=O)O)c1,inactive,–
CCCCN(CCCC)C(=S)[S-].CCCCN(CCCC)C(=S)[S-].[Ni+2],inactive,–
C=C(C)C(=O)OCCCCOC(=O)C(=C)C,inactive,–
CC(c1ccccc1)(c1ccc(O)cc1)c1ccc(O)cc1,inactive,–
CNC(=O)O/N=C/C(C)(C)S(C)(=O)=O,inactive,–
O=C(O)CC(O)(CC(=O)O)C(=O)O,inactive,–
CC(C)[N+](=O)[O-],inactive,–
CCC[CH2][Sn]([Cl])([Cl])[CH2]CCC,–,0.966 µM (active)
Cc1cc(C(C)(C)c2ccc(O)c(C)c2)ccc1O,inactive,–
c1ccc2c(c1)Oc1ccccc1O2,inactive,–
OC(Cc1ccccc1Cl)(Cn1cncn1)C1(Cl)CC1 (stereo not given),inactive,–
C=CCOC(N)=O,inactive,–
O=CCCl,inactive,–

Compound,outcome,AC50
C=CC(=O)OCC(COC(=O)C=C)(COC(=O)C=C)COC(=O)C=C,–,8.41 µM (active)
CCC(C)(C#N)N=NC(C)(C#N)CC (stereo not given),inactive,–
COC(F)(C(F)(F)C(F)(F)F)C(F)(C(F)(F)F)C(F)(F)F (stereo not given),inactive,–
CCOC(=O)CCN(SN(C)C(=O)Oc1cccc2c1OC(C)(C)C2)C(C)C,inactive,–
CCOc1ccc(N)cc1,inactive,–
Cc1cc(C(F)(C(F)(F)F)C(F)(F)F)ccc1NC(=O)c1cccc(I)c1C(=O)NC(C)(C)CS(C)(=O)=O,inactive,–
CCOc1cc(C=O)ccc1O,inactive,–
O=c1oc2ccccc2c(O)c1C(CC(O)c1ccc(-c2ccc(Br)cc2)cc1)c1ccccc1 (stereo not given),inactive,14.4 µM (active)
Cc1cccc(C)c1NC(=O)CN1CCCC1=O,inactive,–
O=C(N[C@H]1CN2CCC1CC2)c1ccc2c(c1)OCCO2,inactive,–
N#Cc1ccc(Cl)cc1,inactive,–
Cc1ccc(OP(=O)(Oc2ccc(C)cc2C)Oc2ccc(C)cc2C)c(C)c1,–,26.2 µM (active)
C#CCO,inactive,–
c1cc[c]([Sb]([c]2ccccc2)[c]2ccccc2)cc1,inactive,–
O=c1nc(O)n(Cl)c(=O)n1Cl,inactive,–
COCC(=O)N(c1c(C)cccc1C)[C@H](C)C(=O)OC,inactive,–
Oc1c(Cl)cc(Cl)cc1Cl,inactive,–
NC(=O)c1ccc(N)nc1,inactive,–
Oc1cccc(-c2ccccc2)c1,–,168 µM (active)

# Source: PubChem BioAssay (EPA / NIEHS)
